Assay [1] deals with Glycogen synthase kinase-3 beta (Homo sapiens) (UniProt P49841). Conditions: at 1 µM.
For assay [2], the target named is Homeodomain-interacting protein kinase 1 (Homo sapiens) (UniProt Q86Z02). As to conditions: at 0.1 µM.
Assay [3] shares this target. As to conditions: at 1 µM.
Assay [4] has as its target T1, Homeodomain-interacting protein kinase 4 (Homo sapiens) (UniProt Q8NE63).
T1 sequence (whole entry): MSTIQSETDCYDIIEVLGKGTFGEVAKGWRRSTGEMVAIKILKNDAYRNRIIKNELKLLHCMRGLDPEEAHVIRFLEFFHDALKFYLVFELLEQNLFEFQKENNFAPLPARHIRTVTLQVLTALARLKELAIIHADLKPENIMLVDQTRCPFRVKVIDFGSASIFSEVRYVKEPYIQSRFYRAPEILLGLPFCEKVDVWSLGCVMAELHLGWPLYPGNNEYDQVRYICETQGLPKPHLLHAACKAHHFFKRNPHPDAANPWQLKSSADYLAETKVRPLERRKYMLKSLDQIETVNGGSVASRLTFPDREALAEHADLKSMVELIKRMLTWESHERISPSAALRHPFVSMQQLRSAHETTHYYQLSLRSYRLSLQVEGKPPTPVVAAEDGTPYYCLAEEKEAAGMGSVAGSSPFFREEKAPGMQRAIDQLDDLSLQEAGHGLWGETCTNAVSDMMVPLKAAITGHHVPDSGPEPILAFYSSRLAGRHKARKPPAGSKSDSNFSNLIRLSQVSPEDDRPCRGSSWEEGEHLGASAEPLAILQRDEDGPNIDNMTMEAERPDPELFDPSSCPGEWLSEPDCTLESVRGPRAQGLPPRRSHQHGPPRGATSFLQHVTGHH
As to conditions: at 0.1 µM.

For assay [5], the target named is T1, Homeodomain-interacting protein kinase 4 (Homo sapiens). As to conditions: at 1 µM.
In assay [6] the target is Mitogen-activated protein kinase 9 (Homo sapiens) (UniProt P45984). As to conditions: at 0.1 µM.
The target is the same in assay [7]. As to conditions: at 1 µM.
The target of assay [8] is Mitogen-activated protein kinase 1 (Homo sapiens) (UniProt P28482). As to conditions: at 0.1 µM.
The target is the same in assay [9]. As to conditions: at 1 µM.
Assay [10] deals with Mitogen-activated protein kinase 3 (Homo sapiens) (UniProt P27361). Conditions: at 0.1 µM.
Assay [11] shares this target. As to conditions: at 1 µM.
Assay [12] concerns the target SRSF protein kinase 3 (Homo sapiens) (UniProt Q9UPE1). As to conditions: at 0.1 µM.
Assay [13] shares this target. Conditions: at 1 µM.
For assay [14], the target named is Mitogen-activated protein kinase 14 (Homo sapiens) (UniProt Q16539). Conditions: at 0.1 µM.
For assay [15] the target is unchanged. Conditions: at 1 µM.
In assay [16] the target is Mitogen-activated protein kinase 11 (Homo sapiens) (UniProt Q15759). Conditions: at 0.1 µM.
Assay [17] shares this target. Conditions: at 1 µM.
Assay [18] has as its target T2, Mitogen-activated protein kinase 13 (Homo sapiens) (UniProt O15264).
T2 sequence (whole entry): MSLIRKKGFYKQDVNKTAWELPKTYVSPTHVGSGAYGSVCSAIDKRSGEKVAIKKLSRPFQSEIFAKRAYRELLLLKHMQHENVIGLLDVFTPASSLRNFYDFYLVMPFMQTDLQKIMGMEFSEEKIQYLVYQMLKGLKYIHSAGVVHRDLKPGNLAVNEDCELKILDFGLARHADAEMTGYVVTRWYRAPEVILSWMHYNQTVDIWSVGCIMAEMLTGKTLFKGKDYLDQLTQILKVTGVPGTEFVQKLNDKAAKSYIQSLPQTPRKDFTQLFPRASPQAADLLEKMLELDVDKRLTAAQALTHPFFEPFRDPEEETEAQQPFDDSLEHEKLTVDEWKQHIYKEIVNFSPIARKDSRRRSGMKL
Conditions: at 0.1 µM.

The target of assay [19] is T2, Mitogen-activated protein kinase 13 (Homo sapiens). As to conditions: at 1 µM.
Assay [20] deals with T3, Mitogen-activated protein kinase 12 (Homo sapiens) (UniProt P53778).
T3 sequence (whole entry): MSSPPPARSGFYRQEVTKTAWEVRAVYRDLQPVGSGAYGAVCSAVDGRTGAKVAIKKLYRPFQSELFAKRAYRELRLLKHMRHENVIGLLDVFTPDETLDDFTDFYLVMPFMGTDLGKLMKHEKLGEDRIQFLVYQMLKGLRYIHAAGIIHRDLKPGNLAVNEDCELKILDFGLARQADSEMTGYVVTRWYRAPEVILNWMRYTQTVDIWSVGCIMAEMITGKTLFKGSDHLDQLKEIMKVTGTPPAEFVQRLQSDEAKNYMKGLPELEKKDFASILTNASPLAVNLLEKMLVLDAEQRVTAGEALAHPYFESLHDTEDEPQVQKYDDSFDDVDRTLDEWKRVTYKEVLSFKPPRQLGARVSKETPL
As to conditions: at 0.1 µM.

Molecules are shown by their SMILES.

Sequence of Homeodomain-interacting protein kinase 1 (Homo sapiens) (Q86Z02 whole entry, looked up): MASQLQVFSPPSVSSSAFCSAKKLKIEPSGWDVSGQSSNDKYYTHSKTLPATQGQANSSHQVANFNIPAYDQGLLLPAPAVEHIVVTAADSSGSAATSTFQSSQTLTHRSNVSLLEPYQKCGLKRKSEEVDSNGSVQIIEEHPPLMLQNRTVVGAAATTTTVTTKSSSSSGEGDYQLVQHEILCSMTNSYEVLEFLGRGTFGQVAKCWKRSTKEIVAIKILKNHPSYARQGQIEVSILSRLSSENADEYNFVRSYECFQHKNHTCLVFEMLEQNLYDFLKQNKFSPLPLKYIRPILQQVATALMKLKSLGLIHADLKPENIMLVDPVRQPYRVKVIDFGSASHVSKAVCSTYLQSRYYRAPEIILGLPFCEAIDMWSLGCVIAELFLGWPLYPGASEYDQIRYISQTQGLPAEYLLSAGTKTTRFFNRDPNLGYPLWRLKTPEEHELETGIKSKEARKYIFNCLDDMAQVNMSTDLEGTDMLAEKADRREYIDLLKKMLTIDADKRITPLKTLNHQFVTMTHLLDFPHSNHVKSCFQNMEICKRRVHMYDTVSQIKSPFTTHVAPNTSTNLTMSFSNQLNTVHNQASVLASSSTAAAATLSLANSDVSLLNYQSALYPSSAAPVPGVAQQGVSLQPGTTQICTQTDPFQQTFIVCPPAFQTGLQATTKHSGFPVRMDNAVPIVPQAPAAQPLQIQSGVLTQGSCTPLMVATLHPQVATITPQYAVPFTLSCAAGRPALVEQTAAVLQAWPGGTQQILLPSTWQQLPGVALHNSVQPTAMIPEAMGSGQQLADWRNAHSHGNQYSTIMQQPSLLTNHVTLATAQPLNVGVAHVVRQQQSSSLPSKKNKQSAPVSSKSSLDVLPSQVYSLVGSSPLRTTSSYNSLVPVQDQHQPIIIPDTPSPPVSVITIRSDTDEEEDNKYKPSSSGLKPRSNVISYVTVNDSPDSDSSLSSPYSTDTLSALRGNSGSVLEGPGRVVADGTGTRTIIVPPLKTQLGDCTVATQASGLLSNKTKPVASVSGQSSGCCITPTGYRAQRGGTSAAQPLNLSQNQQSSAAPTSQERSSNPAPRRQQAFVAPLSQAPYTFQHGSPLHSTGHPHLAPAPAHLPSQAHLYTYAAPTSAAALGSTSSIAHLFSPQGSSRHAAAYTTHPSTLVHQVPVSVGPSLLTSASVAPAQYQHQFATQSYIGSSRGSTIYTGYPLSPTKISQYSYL
Sequence of Mitogen-activated protein kinase 14 (Homo sapiens) (Q16539 whole entry): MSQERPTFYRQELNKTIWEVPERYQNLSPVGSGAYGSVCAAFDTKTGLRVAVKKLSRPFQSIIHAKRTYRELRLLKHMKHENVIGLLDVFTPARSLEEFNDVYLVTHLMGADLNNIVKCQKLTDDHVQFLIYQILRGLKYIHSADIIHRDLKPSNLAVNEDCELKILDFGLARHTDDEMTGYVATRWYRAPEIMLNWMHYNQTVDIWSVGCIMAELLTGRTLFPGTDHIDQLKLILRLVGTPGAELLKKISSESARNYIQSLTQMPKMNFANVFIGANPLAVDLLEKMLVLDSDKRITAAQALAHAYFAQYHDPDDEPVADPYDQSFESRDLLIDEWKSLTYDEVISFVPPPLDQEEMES
Sequence of SRSF protein kinase 3 (Homo sapiens) (Q9UPE1 whole entry): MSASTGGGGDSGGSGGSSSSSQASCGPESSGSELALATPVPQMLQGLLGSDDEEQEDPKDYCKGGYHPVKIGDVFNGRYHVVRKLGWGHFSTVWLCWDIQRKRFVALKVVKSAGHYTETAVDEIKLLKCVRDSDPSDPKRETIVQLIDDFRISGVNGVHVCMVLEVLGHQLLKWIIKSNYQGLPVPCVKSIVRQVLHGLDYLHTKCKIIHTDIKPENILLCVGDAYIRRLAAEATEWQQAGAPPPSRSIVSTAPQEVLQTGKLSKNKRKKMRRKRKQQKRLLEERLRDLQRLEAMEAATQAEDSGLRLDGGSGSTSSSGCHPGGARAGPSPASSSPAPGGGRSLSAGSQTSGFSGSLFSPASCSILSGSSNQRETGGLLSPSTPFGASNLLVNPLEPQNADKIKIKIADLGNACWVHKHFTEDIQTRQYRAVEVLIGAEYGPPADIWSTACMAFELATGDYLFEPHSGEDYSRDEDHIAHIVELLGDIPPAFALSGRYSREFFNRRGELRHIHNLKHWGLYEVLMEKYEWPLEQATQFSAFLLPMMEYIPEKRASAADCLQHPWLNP
Sequence of Mitogen-activated protein kinase 3 (Homo sapiens) (P27361 whole entry): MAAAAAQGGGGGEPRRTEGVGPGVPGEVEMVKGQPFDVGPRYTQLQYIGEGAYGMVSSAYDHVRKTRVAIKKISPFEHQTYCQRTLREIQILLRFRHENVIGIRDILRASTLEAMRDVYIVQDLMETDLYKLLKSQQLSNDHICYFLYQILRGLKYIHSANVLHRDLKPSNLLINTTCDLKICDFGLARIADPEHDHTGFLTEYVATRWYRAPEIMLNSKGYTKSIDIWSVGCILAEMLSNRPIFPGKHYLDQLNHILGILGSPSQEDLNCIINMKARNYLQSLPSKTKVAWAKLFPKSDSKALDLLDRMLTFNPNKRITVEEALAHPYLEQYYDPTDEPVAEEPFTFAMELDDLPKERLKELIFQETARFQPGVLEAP
Sequence of Glycogen synthase kinase-3 beta (Homo sapiens) (P49841 whole entry, looked up): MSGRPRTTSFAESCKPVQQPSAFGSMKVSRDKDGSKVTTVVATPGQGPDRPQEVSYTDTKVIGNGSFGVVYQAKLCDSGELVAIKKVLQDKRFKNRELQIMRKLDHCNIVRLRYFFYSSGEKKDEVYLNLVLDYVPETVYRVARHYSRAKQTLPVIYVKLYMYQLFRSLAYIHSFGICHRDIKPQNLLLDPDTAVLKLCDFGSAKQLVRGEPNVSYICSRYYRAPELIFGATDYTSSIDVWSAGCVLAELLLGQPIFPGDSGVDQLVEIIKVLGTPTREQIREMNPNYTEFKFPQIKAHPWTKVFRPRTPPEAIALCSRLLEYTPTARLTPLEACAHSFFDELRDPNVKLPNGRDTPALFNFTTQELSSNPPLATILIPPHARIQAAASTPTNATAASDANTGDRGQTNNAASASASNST
Sequence of Mitogen-activated protein kinase 11 (Homo sapiens) (Q15759 whole entry): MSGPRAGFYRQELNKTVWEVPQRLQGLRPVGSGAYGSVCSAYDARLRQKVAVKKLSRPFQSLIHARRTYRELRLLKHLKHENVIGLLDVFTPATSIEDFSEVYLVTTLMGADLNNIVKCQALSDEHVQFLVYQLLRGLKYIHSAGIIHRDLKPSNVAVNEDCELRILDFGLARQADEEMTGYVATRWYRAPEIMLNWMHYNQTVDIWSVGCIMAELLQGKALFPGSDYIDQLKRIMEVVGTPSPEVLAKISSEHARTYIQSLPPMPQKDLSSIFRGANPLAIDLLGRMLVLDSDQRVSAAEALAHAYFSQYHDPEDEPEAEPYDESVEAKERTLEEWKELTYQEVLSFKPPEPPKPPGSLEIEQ
Sequence of Mitogen-activated protein kinase 1 (Homo sapiens) (P28482 whole entry): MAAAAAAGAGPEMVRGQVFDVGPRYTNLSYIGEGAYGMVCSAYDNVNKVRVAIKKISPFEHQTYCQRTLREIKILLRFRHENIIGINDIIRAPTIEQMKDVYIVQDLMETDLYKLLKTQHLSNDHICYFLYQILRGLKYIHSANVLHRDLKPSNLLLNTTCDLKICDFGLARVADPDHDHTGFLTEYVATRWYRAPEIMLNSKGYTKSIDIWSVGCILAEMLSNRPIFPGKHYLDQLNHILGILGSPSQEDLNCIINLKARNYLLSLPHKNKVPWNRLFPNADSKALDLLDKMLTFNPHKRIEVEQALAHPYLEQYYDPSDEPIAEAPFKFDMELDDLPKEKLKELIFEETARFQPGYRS
Sequence of Mitogen-activated protein kinase 9 (Homo sapiens) (P45984 whole entry, looked up): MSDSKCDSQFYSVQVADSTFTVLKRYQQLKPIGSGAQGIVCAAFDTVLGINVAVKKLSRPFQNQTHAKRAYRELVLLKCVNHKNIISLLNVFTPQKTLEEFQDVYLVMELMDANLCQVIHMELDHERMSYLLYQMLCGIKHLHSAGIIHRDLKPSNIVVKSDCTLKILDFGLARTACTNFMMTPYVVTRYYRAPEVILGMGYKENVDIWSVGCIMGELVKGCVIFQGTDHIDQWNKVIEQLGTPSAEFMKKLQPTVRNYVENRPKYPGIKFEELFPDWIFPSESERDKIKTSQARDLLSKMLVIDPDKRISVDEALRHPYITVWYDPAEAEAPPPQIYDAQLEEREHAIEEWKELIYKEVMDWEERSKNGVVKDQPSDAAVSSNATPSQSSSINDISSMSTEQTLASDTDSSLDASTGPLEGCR

`CC1=C(C(=O)Nc2ccc3[nH]ncc3c2)C(c2ccc3ccccc3c2)CC(=O)N1` (stereo not given): the inhibition in assay [1] turned out to be 7.81%; in assay [2], 1.49%; in assay [3], 4.61%; in assay [4], 1.02%; in assay [5], 4.03%; in assay [6], 0.73%. The inhibition in assay [7] worked out at 2.65%; in assay [8], 5.52%; in [9] it was 39.5%; in assay [10], 3.92%; in [11], 22.4%; in assay [12], 0.02%. Besides, the inhibition in [13] is -0.13%; in [14], 3.64%; in assay [15] it was 5.06%; in [16], -1.05%; in assay [17], 2.44%; in assay [18], 3.08%. Also, the inhibition in assay [19] is 2.24%; in assay [20], -0.44%.
For `Cc1cc(O)cc(C)c1/C=C/c1cncc(-c2nn[nH]n2)c1`, the inhibition in assay [1] was 2.36%; in [2] it was -4.42%; in assay [3], -1.96%; in [4], 1.12%; in assay [5], 3.32%; in assay [6] it was 7.47%. The inhibition in assay [7] was 9.2%; in [8] it was 4.59%; in [9], 5.51%; in assay [10], 4.38%; in assay [11] it was 5.1%; in [12] it was 0.25%. The inhibition in [13] was -0.18%; in assay [14], 8.41%; in assay [15], 12.6%; in assay [16], 3.52%; in assay [17] it was 3.01%; in assay [18] it was 3.42%. The inhibition in assay [19] was 5.1%; in assay [20], 1.46%.
As to `CCn1c(-c2nonc2N)nc2cncc(C(=O)N3CCNCC3)c21`, the inhibition in assay [1] was 1.94%; in assay [2], -1.03%; in assay [3], 0.35%; in assay [4], -0.43%; in assay [5], 0.6%; in assay [6] it was 5.31%. For the same compound, the inhibition in assay [7] was found to be 8.83%; in assay [8], 8.16%; in assay [9], 7.48%; in [10], 6.65%; in assay [11], 7.02%; in assay [12], 0.64%. In addition, the inhibition in assay [13] is -1.54%; in assay [14], 14.5%; in assay [15], 20.5%; in [16] it was 5.86%; in assay [17], 5.3%; in assay [18] it was 6.15%. In addition, the inhibition is 7.35% in [19] and 3.73% in [20].
Turning to `Cc1nn(C)c2cc(N(C)c3ccnc(Nc4cccc(S(N)(=O)=O)c4)n3)ccc12`, the inhibition in assay [1] is 5.82%; in assay [2] it was -3.06%; in [3], -2.18%; in assay [4], -1.56%; in assay [5] it was 4.09%; in assay [6], 3.35%. In addition, the inhibition in assay [7] was 10.2%; in [8], 2.91%; in [9] it was 4.88%; in [10], 2.88%; in [11], 0.11%; in [12], -3.4%. For the same compound, the inhibition was -1.66% in assay [13]; 4.32% in [14]; 19.7% in assay [15]; 3.77% in [16]; 25.1% in [17]; 1.54% in assay [18]. Moreover, the results for the inhibition in [19] and in [20] were 4.16% and -0.41%, respectively.
Take `Cc1ccc(NC(=O)c2ccnc(N3CCCC3)c2)cc1-c1ccc(C(=O)NCC2CC2)cc1`: the inhibition in assay [1] is 3.68%; in [2], -4.3%; in [3] it was -2.16%; in assay [4], -1.31%; in assay [5], 2.09%; in assay [6], 2.66%. Further, the inhibition is 6.82% in [7]; 4.25% in [8]; 6.09% in assay [9]; 2.96% in [10]; 3.65% in assay [11]; -0.5% in [12]. For the same compound, the inhibition in assay [13] is -0.3%; in assay [14], 38.3%; in [15] it was 79.6%; in [16], 40.9%; in assay [17], 78.9%; in assay [18], 3.45%. Also, the inhibition in assay [19] came out at 5.79%; in assay [20], 4.49%.
Consider `CCn1c(-c2nonc2N)nc2c(C#CC(C)(C)O)nc(CN3CCCC3)cc21`, for which the inhibition in assay [1] was 18.9%; in [2], -1.35%; in [3], 2.58%; in assay [4] it was -1.44%; in assay [5] it was 0.75%; in [6], 0.67%. Moreover, the inhibition is -2.07% in assay [7]; -1.09% in [8]; 0.12% in assay [9]; 0.51% in assay [10]; 0.84% in assay [11]; -1.03% in [12]. For the same compound, the inhibition in assay [13] is -0.96%; in assay [14], 0.68%; in assay [15], -0.47%; in [16], -2.47%; in assay [17], 0.28%; in assay [18], 0.31%. Also, the inhibition in assay [19] was -1.59%; in [20], 1.31%.

Usually inhibition stands for the drop in the measured response relative to a control, in per cent.

Source of the values: ChEMBL document CHEMBL1961873, “Compounds: GSK PKIS; Assays: Nanosyn kinase panel” (2012).
